An excerpt weighted towards active compounds, which were near 5.3% of everything screened.
ALOX15B inhib: blocks human 15-lipoxygenase 2 activity | O15296 | purified 15hLO-2, xylenol orange hydroperoxide absorbance | Potency, µM (top dose mostly 57.1 µM), most hits filed as inhibitors | hit rate 0.56% among 110,000 | AID 881; further: nearly all actives have a fitted effect of over 60% in size
Target sequence (O15296 whole entry, looked up): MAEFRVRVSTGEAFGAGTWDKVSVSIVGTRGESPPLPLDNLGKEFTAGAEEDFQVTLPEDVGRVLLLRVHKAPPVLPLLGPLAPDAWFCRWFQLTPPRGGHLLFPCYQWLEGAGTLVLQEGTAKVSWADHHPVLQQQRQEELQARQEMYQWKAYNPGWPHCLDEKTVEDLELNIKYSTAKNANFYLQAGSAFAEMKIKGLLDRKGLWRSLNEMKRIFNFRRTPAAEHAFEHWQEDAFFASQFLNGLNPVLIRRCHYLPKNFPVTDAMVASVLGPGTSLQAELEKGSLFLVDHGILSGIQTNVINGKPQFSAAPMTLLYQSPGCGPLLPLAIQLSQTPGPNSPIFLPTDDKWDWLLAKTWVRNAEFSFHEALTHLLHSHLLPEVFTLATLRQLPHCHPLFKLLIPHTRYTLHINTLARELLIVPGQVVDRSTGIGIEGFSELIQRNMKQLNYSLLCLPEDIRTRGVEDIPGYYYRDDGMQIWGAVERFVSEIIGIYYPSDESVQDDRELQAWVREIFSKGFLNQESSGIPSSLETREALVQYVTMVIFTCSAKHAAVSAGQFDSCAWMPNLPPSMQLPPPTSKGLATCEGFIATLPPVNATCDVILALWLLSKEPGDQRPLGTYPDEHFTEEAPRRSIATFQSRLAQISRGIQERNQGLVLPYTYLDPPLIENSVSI
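Screening format was qHTS against 50 nM purified 15hLO-2 in Hepes pH 7.5 with detergent. Activity follows hydroperoxide formation from 45 uM arachidonic acid, measured as 573:405 nm absorbance ratio of the ferric-xylenol orange complex.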
PNC assembly inh: perinucleolar compartment assembly inhibition; activity change (PNC), negative = inhibition, % at 10 µM; hit rate 3.1% among 140,000; AID 2417; PC3M PTB-GFP, PNC prevalence imaging, 16 h; active compounds read low;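 active means readout at or below -70, meaning at least 70% loss of cells showing the perinucleolar compartment, a nuclear body marking cancer cells; inconclusive means readout between -30 and a set limit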
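Compounds are pinned in duplicate onto adhered PC3M cells stably expressing GFP-tagged PTB and incubated 16 h at 37 C. Cells are then fixed, nuclei stained with Hoechst, and PNC-positive cells counted.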
IMPase cell inh: IMPase inhibition in cells. inhibition (IP1 accumulation), % at 46.1 µM. CHO-M1 cells, IP1 accumulation, HTRF TR-FRET ratio. P97697. 120,000 tested, under 10 active; active means well fitted curve in the direction sought with a large enough effect in the signal ratio, not every such curve was filed as active; inconclusive means small, poorly fitted or top-dose-only effect, or a change in a side signal; inactive means no such curve, though single readings can be large or run the other way; the % refers to the signal ratio;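 further: cells stimulated with carbachol in lithium chloride buffer; higher means more IMPase inhibition seen as more IP1 and lower FRET ratio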
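Carbachol-driven Gq signalling in CHO-M1 cells (2000/well) generates IP1. Compounds that block IMPase raise IP1 and so reduce the FRET signal from Eu-anti-IP1 and d2-IP1 after a 10 min room-temperature lysis.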
ALOX12 inhib: 12-hLO (ALOX12) enzyme inhibition; P18054; purified 12-hLO, xylenol orange hydroperoxide absorbance; Potency, µM (series often up to 57.1 µM), actives largely listed as inhibitors; hit rate 0.12% among 150,000; AID 1452; further: nearly all actives have a fitted effect of over 55% in size
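Xylenol orange chromogenic assay: hydroperoxide from 12hLO oxidises Fe(II), giving red-shifted Fe(III)-XO absorbance. Conditions: 150 nM enzyme, 40 uM arachidonic acid, 25 mM Hepes pH 7.0, 0.01% Triton X-100, 30 min, room temperature.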
IMPase Li cell: cell-permeable IMPase inhibitors with lithium potentiation; CHO-M1 cells, IP1 TR-FRET (IP-One), carbachol + lithium; Potency, µM (highest dose often 59.4 µM), usual class: inhibitors; hit rate 0.35% among 210,000; AID 1457;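 further: IP1 builds up when IMPase is blocked and the TR-FRET signal falls; nearly all actives have a fitted effect of over 50% in size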
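CHO cells stably expressing M1 receptor (2000/well) were cultured 16–30 h, then exposed to compounds with a small lithium addition for 30 min at 37C. IP1 was measured by TR-FRET competition; AC50 from Hill fits.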
HPGD inh: HPGD (human) dehydrogenase inhibition; P15428; purified HPGD, NADH fluorescence kinetic, PGE2 substrate; Potency, µM, hits mostly inhibitors; hit rate 4.3% among 150,000; active means well fitted inhibition curve with a large enough effect, not every such curve was filed as active; inconclusive means small, poorly fitted or top-dose-only effect, or another doubt; inactive means no such curve, though single readings can be large or run the other way
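20 nM HPGD preincubated 15 min at room temperature with compound in 50 mM Tris-HCl pH 8, 0.01% Tween 20. Started with 1 mM NAD+ and 30 uM prostaglandin E2; NADH fluorescence (360/450 nm) read 5 times over 30-s intervals, last minus first.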
Hits are given with their value; – = inactive; ? = inconclusive; · = no result given; [ ] = remark or other dose. Unless noted, the call rests on the fitted dose curve; in most records, active means well fitted curve in the direction sought with a large enough effect; inconclusive means small, poorly fitted or top-dose-only effect, or another doubt; inactive means no such curve, though single readings can be large; an effect the other way counts as inactive or inconclusive.

SMILES	ALOX15B inhib	PNC assembly inh	IMPase cell inh	ALOX12 inhib	IMPase Li cell	HPGD inh
CCN(CC)C(=O)c1ccc2c(c1)nnn2C	·	?	·	–	–	15.8µM
CCOC(=O)c1nn(-c2cccc(OC)c2)c2nc(CC)c(C#N)c(=O)n12	·	-109	·	–	–	–
CCC(=O)Nc1cc(-c2nn3c(C)nnc3s2)ccc1C	–	–	–	–	–	–
CC1=C/C(=N\NC(=O)c2ccc(O)cc2)CC1	·	–	–	–	·	·
Cc1ccc(NC(=O)C(=O)NCc2ccncc2)cc1	·	·	·	·	–	·
C[C@H]1CN(S(=O)(=O)c2cccc3cnccc23)CCN1	–	·	–	–	·	·
O=C(/C=C/c1c(F)cccc1Cl)Nc1ncccn1	·	–	·	–	–	?
O=C1C=CC(=O)N1CCCCCCN1C(=O)C=CC1=O	·	?	–	–	–	2.24µM
Oc1ccccc1-c1nc(NCC2CCCO2)c2ccccc2n1 (stereo not drawn)	–	–	–	–	–	–
CC(C)Oc1ccc(CNC(=O)Cn2c(=O)oc3ccccc32)cc1	–	–	–	–	–	20µM
COc1ccc(-n2c(SCCC#N)nnc2-c2cc(Cl)ccc2OC)cc1Cl	–	–	–	–	?	20µM
O=C(O)C1C2CCC(C2)C1C(=O)NCc1ccco1 (stereo not drawn)	–	-100	–	–	–	–
CC(=O)c1ccc(NC(=O)c2ccn(C(=O)OCC(C)C)n2)cc1	·	–	·	–	–	–
Cc1cccc(-n2ncc3c(N4CCC(C)CC4)ncnc32)c1	–	–	–	–	–	28.2µM
COC(=O)CSc1nc2ccc(C)cc2cc1C#N	·	·	·	·	–	·
N#CC1=C(N)Oc2cc3ccccc3cc2C1c1cccnc1 (stereo not drawn)	–	-89.5	–	–	–	28.2µM
CC(N1CCOC1=O)S(=O)(=O)c1ccccc1 (stereo not drawn)	?	-110	–	–	–	–
CCOC(=O)c1cc(-c2ccccc2)sc1NC(=O)CC	·	–	–	–	–	?
CCOC(=O)N1CCN(c2c(NCc3cccs3)c(=O)c2=O)CC1	–	–	–	–	–	28.2µM
CC[C@H]1C(c2cccc(C)c2)=NN(c2ccccc2)[C@@H]1CO	–[0.0915 µM]	·	·	–[0.00818 µM]	–	?
O=C(Cc1ccccc1)Nc1ccccc1C(=O)O	–	?	–	–	–	?
CCN(CC)S(=O)(=O)c1cc(C(=O)OCC(=O)Nc2cccc(Br)c2)ccc1F	·	–	·	–	–	–
Cc1nc2sccn2c(=O)c1CCN1CCC(=C(c2ccc(F)cc2)c2ccc(F)cc2)CC1	–	-115	–	–	–	–
CCSc1nc2sc3c(c2c(=O)[nH]1)CCCC3	·	–	–	–	–	–
COc1ccc(N2C(=O)c3ccccc3NC2(C)C)cc1	·	·	·	·	–	·
SMILES	ALOX15B inhib	PNC assembly inh	IMPase cell inh	ALOX12 inhib	IMPase Li cell	HPGD inh
Cc1cc(C)cc(NC(=O)CCC(=O)Nc2cc(C)on2)c1	·	-100	–	–	–	–
Fc1ccc(-n2c(-c3ccc4c(c3)OCO4)n[nH]c2=S)cc1Cl	·	–	–	–	–	10µM
Oc1c(Cl)cc(C(c2cc(Cl)c(O)c(Cl)c2)C(c2cc(Cl)c(O)c(Cl)c2)c2cc(Cl)c(O)c(Cl)c2)cc1Cl	3.98µM	·	·	–[11.4 µM]	–	–
Cc1nc(-c2cccc(NS(=O)(=O)c3ccccc3)c2)cs1	–	–	–	–	–	14µM
CC(=O)c1ccc(N2CCN(C(=O)c3ccco3)CC2)c(F)c1	–	–	–	–	–	15.8µM
O=C(CSc1nc2ccccc2s1)NC1CCCc2ccccc21 (stereo not drawn)	·	?	–	–	–	11.2µM
CCn1c(O)c(/C=N/N=C2CCCC2)c2ccc(C3=NNC(=O)CC3)cc21	–	–	–	–	–	15.8µM
CCCc1cc(=O)[nH]c(SCC(=O)N(Cc2ccccc2)C(C)C)n1	–	–	–	–	–	–
Cc1cc(C(F)F)n2ncc(C(=O)N3CCc4ccccc4C3)c2n1	–	–	–	–	–	22.4µM
CCC(C)NC(=O)c1ccc(COc2ccccc2Cl)cc1 (stereo not drawn)	–	–	–	–	–	20µM
CC(C)(C)NC(=O)C(c1cccs1)N(C(=O)c1csnn1)c1ccccc1F (stereo not drawn)	·	·	·	·	–	·
FC(F)(F)c1ccc(Cl)c(NC(=S)NC2CC2)c1	·	–	–	–	–	–
Cc1nnc(SCC(=O)Nc2nsc(-c3ccccc3)n2)s1	–	?	–	–	–	–
CCOC(=O)c1cc(-c2cc3ccccc3o2)n[nH]1	–	–	–	–	–	–
